PD-1 reverse act – activators reversing PD-1 mediated T-cell inhibition; activation, % (no concentration beside the values); primary human CD4 T cells, PD-L1 beads, CellTiter-Glo 96 h; 29,000 tested, under 10 active; AID 2316; call rule not given here
STK33 kin inh – blocks human STK33 kinase activity | Q9BYT3 | ADP-Glo luminescence, MBP substrate | inhibition, % at 12.5 µM | 27,000 compounds, 0.44% hits; in the data active means inhibition above about 20%
Target sequence (Q9BYT3 whole entry, looked up): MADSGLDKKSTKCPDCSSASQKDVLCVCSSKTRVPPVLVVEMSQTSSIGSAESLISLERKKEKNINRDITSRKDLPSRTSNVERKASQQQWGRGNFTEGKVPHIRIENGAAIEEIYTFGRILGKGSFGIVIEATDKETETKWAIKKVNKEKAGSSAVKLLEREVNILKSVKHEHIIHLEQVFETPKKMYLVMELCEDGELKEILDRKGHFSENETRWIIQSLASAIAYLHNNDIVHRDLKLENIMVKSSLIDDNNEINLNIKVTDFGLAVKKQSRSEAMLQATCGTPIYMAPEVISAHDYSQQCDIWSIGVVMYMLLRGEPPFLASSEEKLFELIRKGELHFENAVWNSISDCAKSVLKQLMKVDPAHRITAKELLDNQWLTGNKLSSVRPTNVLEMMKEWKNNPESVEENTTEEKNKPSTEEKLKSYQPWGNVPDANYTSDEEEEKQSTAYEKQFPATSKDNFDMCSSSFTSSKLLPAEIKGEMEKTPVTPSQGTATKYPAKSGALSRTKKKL
NOMO-1 viab – STK33 inhibitor candidate reducing NOMO-1 cell viability. NOMO-1 AML viability, CellTiter-Glo luminescence, 72 h. inhibition, % (test concentration not listed). 37,000 compounds, 7.5% hits; in the data active means inhibition above about 80%
Each line names hits and unclear results; the compound was inactive in the other large screens. This excerpt belongs to a sample that is enriched for hits.

C[C@H](CO)N1C[C@H](C)[C@H](CN(C)CC2CCCCC2)Oc2ccc(NS(=O)(=O)c3ccc(F)cc3)cc2CC1=O	NOMO-1 viab 104 (no result: PD-1 reverse act)
COc1ccc(NC(=O)Nc2ccc3c(c2)C(=O)N([C@@H](C)CO)C[C@@H](C)[C@@H](CN(C)Cc2ccc(C(F)(F)F)cc2)O3)cc1	NOMO-1 viab inconclusive
COc1ccc(N(CC(=O)Nc2ccc(I)cc2)S(C)(=O)=O)cc1Cl	none
Cc1sc2nc(C(=O)Oc3ccc(F)cc3)cc(N)c2c1C	none (no result: STK33 kin inh)
C[C@H](CO)N1C[C@H](C)[C@H](CN(C)C(=O)Nc2ccc(F)cc2)Oc2c(NC(=O)Nc3ccc(C(F)(F)F)cc3)cccc2C1=O	NOMO-1 viab 103 (no result: STK33 kin inh)
C[C@@H]1CCCCO[C@@H](CN(C)Cc2ccncc2)[C@@H](C)CN([C@H](C)CO)C(=O)c2cc(NC(=O)Nc3ccc(F)cc3)ccc2O1	none (no result: PD-1 reverse act)
O=S(=O)(C1=CC23CCCC2(C=C(S(=O)(=O)c2ccc(Cl)cc2)C3)C1)c1ccc(Cl)cc1 (stereo unspecified)	none (no result: STK33 kin inh)
Cc1[nH]c2ccccc2c1C(=O)CCC(=O)O	none (no result: PD-1 reverse act, NOMO-1 viab)
CC1C(=O)C(=O)[C@@H]2O[C@@H]2C1=O (stereo partly specified)	NOMO-1 viab 96
Fc1cccc(Cl)c1CSC1=NCCN1	NOMO-1 viab 136 (no result: STK33 kin inh)
COc1cc(O)c2c(=O)cc(-c3ccc(O)cc3)oc2c1	none (no result: PD-1 reverse act)
CCc1ccc(-c2cn3c4ccccc4nc3n2CCN2CCOCC2)cc1	none
Nc1nc(-c2ccco2)nn1C(=O)c1ccco1	none (no result: PD-1 reverse act)
NS(=O)(=O)c1ccc(N=Cc2c(O)[nH]c3ccccc23)cc1	STK33 kin inh 93.7
COc1cc([C@@H]2c3cc4c(cc3[C@@H](OC3OC5COC(C)OC5C(O)C3O)[C@H]3COC(=O)[C@H]23)OCO4)cc(OC)c1O (stereo partly specified)	NOMO-1 viab 140.8
C[C@H](CO)N1C[C@H](C)[C@@H](CN(C)Cc2ccccc2)Oc2c(NC(=O)Nc3ccccc3)cccc2C1=O	NOMO-1 viab 103 (no result: STK33 kin inh)
Cc1ccc(S(=O)(=O)N(C)C[C@@H]2Oc3c(NC(=O)CCCCCC(=O)Nc4ccccc4N)cccc3C(=O)N([C@H](C)CO)C[C@@H]2C)cc1	NOMO-1 viab 111 (no result: STK33 kin inh)
COC(=O)c1cc(OC)c(OC)cc1NC(=O)COc1ccc(Br)c(C)c1	none
Cc1cc(C)c(NC(=O)CSc2nc(-c3ccc(F)cc3)cs2)c(C)c1	NOMO-1 viab inconclusive (no result: PD-1 reverse act)
COc1ccc(NC(=O)C2CC(=O)NC(=Nc3ccccc3)S2)cc1 (stereo unspecified)	none (no result: STK33 kin inh)
C[C@@H]1CCCCO[C@H](CN(C)Cc2ccc3c(c2)OCO3)[C@@H](C)CN([C@H](C)CO)C(=O)c2cc(NC(=O)Nc3ccc(F)cc3)ccc2O1	none
Cn1c(SCC(=O)Nc2ccccc2)nc2sc3c(c2c1=O)CCC3	none
Nc1nc(Cl)nc2c1ncn2C1OC(CO)[C@H](O)[C@H]1F (stereo partly specified)	NOMO-1 viab 97
Cc1[nH]c2ccccc2c1C(=O)CSc1nnc2ccccn12	none (no result: PD-1 reverse act)
CS(=O)(=O)N(CC(=O)NC1CCCC1)c1cc(Cl)c(Cl)cc1Cl	none
CC(C)NC(=O)Nc1ccc2c(c1)CC(=O)N([C@H](C)CO)C[C@@H](C)[C@@H](CN(C)Cc1ccc(-c3ccccc3)cc1)O2	NOMO-1 viab 82
C[C@@H]1CN([C@H](C)CO)C(=O)c2cc(NC(=O)Nc3ccc(F)cc3)ccc2O[C@H]1CN(C)Cc1ccc(C(F)(F)F)cc1	NOMO-1 viab 117
Cc1ccc(S(=O)(=O)N(C)CC(=O)Nc2ccccc2Sc2ccccc2)cc1	none
Cc1ccc2nc(-c3cccnc3)cc(C(=O)NCc3cnn(C)c3)c2c1	none (no result: PD-1 reverse act)
COc1cc2cc(Oc3ccc4ccc(=O)oc4c3)c(=O)oc2cc1OC1OC(COC(=O)CC(C)(O)CC(=O)O)C(O)C(O)C1O (stereo unspecified)	none
C=C1CC[C@H]2[C@@](C)(CCC(O)[C@@]2(C)CO)[C@@H]1CCC1=CCOC1=O (stereo partly specified)	none
O=C(CC1(O)C(=O)N(Cc2cccc3ccccc23)c2ccccc21)c1ccc(Br)s1 (stereo unspecified)	none (no result: PD-1 reverse act, NOMO-1 viab)
O=C(CSc1ncnc2sc(-c3ccccc3)cc12)NC1CCCCC1	NOMO-1 viab 104
Cc1ccc(Cl)c(NC(=O)NCCN2CCN(c3ccccc3[N+](=O)[O-])CC2)c1	none (no result: PD-1 reverse act)
COc1ccc2oc(-c3ccccc3)c(O)c(=O)c2c1	none
COc1cc(C2OCC3C(c4ccc5c(c4)OCO5)OC(=O)C23)ccc1O (stereo unspecified)	none
C[C@@H]1CCCCO[C@H](CN(C)CC2CCCCC2)[C@@H](C)CN([C@H](C)CO)C(=O)c2cc(NC(=O)Nc3ccccc3)ccc2O1	NOMO-1 viab inconclusive (no result: PD-1 reverse act)
O=C1c2ccc(O)cc2C(=O)c2ccc(O)cc21	STK33 kin inh 34
C[C@H]1CN([C@@H](C)CO)C(=O)c2cc(NC(=O)Cc3ccccc3)ccc2O[C@H]1CN(C)Cc1ccncc1	NOMO-1 viab 92.4
C[C@@H]1CN([C@@H](C)CO)C(=O)c2cc(NC(=O)C3CCCCC3)ccc2O[C@@H]1CN(C)Cc1ccc2c(c1)OCO2	none (no result: STK33 kin inh)
Cc1ccn2c(-c3nnco3)c(C)nc2c1	none (no result: STK33 kin inh)
CS(=O)(=O)N(CC(=O)Nc1ccc(Cl)c(Cl)c1)c1cc(Cl)cc(Cl)c1	none
Cc1cc(C)c(NC(=O)CN(c2ccc(Cl)cc2)S(C)(=O)=O)c(C)c1	none
COc1ccc(C(=O)CC2(O)C(=O)N(Cc3ccccc3)c3ccc(Br)cc32)cc1[N+](=O)[O-] (stereo unspecified)	NOMO-1 viab 111
O=C(O)c1cc(O)c2c(c1)C(=O)c1cc(O)cc(O)c1C2=O	none (no result: PD-1 reverse act)
COc1cccc(OC)c1C(=O)Nc1ccc(Cl)c(-c2nc3ncccc3o2)c1	none
COc1cccc(NC(=O)CSc2nnc(-c3cccc(C)c3)n2-c2ccccc2)c1	none
Cc1ccc(S(=O)(=O)Nc2cccc3c2O[C@H](CN(C)Cc2ccc(-c4ccccc4)cc2)[C@@H](C)CN([C@H](C)CO)C3=O)cc1	none (no result: STK33 kin inh)
COc1ccc(C(=O)CC2(O)C(=O)N(Cc3ccccc3Cl)c3ccc(Cl)cc32)cc1OC (stereo unspecified)	NOMO-1 viab 90.1
CCN1CCN(C(=O)CN(c2cccc([N+](=O)[O-])c2)S(C)(=O)=O)CC1	none (no result: PD-1 reverse act)
CC(C)(C)c1ccc(C(=O)N2CCN(c3ccc([N+](=O)[O-])c(NCc4cccnc4)c3)CC2)cc1	NOMO-1 viab 111
C[C@H](CO)N1C[C@H](C)[C@H](CN(C)S(=O)(=O)c2ccc(Cl)cc2)Oc2ccc(NC(=O)NC3CCCCC3)cc2CC1=O	NOMO-1 viab 119 (no result: PD-1 reverse act)
